High-throughput results as filed in PubChem.
This is a sample that favours compounds with a hit; in the whole collection about 6.9% have one here.
PLK1 PBD block: blocks phosphopeptide binding to human PLK1 polo-box domain | P53350 | Plk1 PBD binding of FITC phosphopeptide, fluorescence polarization | Potency, µM, for inactives: max response, negative = inhibition, actives largely listed as inhibitors | 360,000 compounds, 2.8% hits | AID 720504; also: series mostly up to about 57 µM; % is scaled to controls: 0 for no effect and ±100 for the full control effect; nearly all actives have a fitted effect of over 65% in size
HP1b chromo inh: blocks HP1-beta chromodomain binding to methylated histone tails; Potency, µM (highest dose often 114 µM), inactives show at the top dose activity change, negative = inhibition, actives largely listed as inhibitors; 390,000 compounds, 0.56% hits; AlphaScreen HP1-beta / biotin-H3K9me3 peptide binding; P83916; also: nearly all actives have a fitted effect of over 70% in size
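AlphaScreen: HP1-beta (50 nM) preformed 30 min with biotin-H3(1-18)K9me3 peptide (50 nM) in PBS pH 7.4, 0.01% Tween-20. Compound added for 30 min at RT, then streptavidin donor/nickel chelate acceptor beads (10 ug/mL) for 30 min.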
L3MBTL1 block: L3MBTL1 (human) inhibition; Q9Y468; 230,000 compounds, 0.66% hits; Potency, µM (series often up to 57.1 µM), inactives show top-dose activity, negative = inhibition, hits mostly inhibitors; AlphaScreen L3MBTL1–H3K9me1 peptide binding; also: % is scaled to controls: 0 for no effect and ±100 for the full control effect; nearly all actives have a fitted effect of over 60% in size
Target sequence (Q9Y468 whole entry, looked up): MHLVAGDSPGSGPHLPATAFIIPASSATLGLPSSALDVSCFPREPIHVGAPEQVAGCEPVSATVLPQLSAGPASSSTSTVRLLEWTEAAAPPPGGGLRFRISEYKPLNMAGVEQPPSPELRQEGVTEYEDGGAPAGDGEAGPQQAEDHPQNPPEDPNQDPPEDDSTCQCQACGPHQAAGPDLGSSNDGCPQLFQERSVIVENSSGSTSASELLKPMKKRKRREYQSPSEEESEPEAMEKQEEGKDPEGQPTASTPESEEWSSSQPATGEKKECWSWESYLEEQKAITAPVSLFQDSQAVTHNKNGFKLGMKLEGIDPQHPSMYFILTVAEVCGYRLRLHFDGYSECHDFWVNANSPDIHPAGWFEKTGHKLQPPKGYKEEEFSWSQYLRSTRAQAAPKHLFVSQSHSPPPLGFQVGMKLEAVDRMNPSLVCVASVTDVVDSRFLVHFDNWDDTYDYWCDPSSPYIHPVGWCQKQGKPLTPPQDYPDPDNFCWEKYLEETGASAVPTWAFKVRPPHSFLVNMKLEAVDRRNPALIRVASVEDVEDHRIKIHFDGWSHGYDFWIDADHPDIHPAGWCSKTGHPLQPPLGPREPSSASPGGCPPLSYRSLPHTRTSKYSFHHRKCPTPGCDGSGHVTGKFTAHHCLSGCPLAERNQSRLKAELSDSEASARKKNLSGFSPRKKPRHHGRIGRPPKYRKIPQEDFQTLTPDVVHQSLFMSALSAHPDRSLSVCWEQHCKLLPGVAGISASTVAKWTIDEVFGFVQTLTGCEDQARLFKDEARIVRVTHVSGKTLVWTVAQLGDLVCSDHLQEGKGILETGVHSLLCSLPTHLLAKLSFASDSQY
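Read-out is AlphaScreen signal from streptavidin donor and nickel chelate acceptor beads (10 ug/mL final each) bridging L3MBTL1 (50 nM) and biotinylated K9-monomethylated H3(1-15) peptide (75 nM), after 30 min compound exposure at room temperature.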
VDR inh: blocks the human vitamin D receptor; P11473; VDR-SRC2-3 peptide fluorescence polarization, 2 h; Potency, µM, inactives show max response, negative = inhibition, usual class: inhibitors; 400,000 compounds, 0.93% hits; AID 504847; also: % is scaled to controls: 0 for no effect and ±100 for the full control effect
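After 23 nl compound addition and a short centrifugation, plates sat for 2 hours at ambient temperature; polarization of fluorescence then indicated loss of VDR binding to peptide SRC2-3.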
JMJD2A Tudor: blocks the human JMJD2A Tudor domain; O75164; AID 504339; 390,000 compounds, 4.4% hits; Potency, µM (series often up to 114 µM), without a hit: at the highest dose activity change, negative = inhibition, actives largely listed as inhibitors; AlphaScreen JMJD2A-Tudor / H3K4me3 peptide binding; also: % is scaled to controls: 0 for no effect and ±100 for the full control effect; nearly all actives have a fitted effect of over 50% in size
BAZ2B inh: BAZ2B (human) inhibition | Q9UIF8 | AlphaScreen BAZ2B-H3K14Ac peptide displacement | Potency, µM (titrated, usually from 114 µM), for inactives: at the top dose activity change, negative = inhibition, hits mostly inhibitors | 360,000 compounds, 4.4% hits; also: % is scaled to controls: 0 for no effect and ±100 for the full control effect; nearly all actives have a fitted effect of over 60% in size
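BAZ2B 50 nM plus b-H3(5-23)K14Ac 50 nM, PBS pH 7.4/0.01% Tween-20, 30 min RT; compound added (max 110 uM), 30 min RT; streptavidin donor/Ni-chelate acceptor beads 10 ug/mL final, 20 min dark; AlphaScreen read.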
* hit, by the source's call; ? = inconclusive; nt = no result shown; [ ] = remark or other dose. Calls follow the shape of the dose curve; as a rule, active = well fitted curve in the direction sought with a large enough effect; inconclusive = small, poorly fitted or top-dose-only effect, or another doubt; inactive = no such curve, though single readings can be large; an effect the other way counts as inactive or inconclusive. Potency is read from the fitted curve at half-maximal effect.

SMILES	PLK1 PBD block	HP1b chromo inh	L3MBTL1 block	VDR inh	JMJD2A Tudor	BAZ2B inh
CCOC(=O)N1CCN(C2=C(NS(=O)(=O)c3ccc(NC(C)=O)cc3)C(=O)c3ccccc3C2=O)CC1	-14%	-11%[57 µM]	nt	?	?	45µM*
COc1ccc(NC(=O)Cn2c(=O)c3cc(Cl)ccc3n3nncc23)cc1	nt	42%	nt	-14%	-8%	0%
COc1ccc(OC)c(CN2CCN(S(=O)(=O)c3ccccc3)CC2)c1	6%	?	nt	-20%	20µM*	?
CCN1CCN(c2cc(C)c3cc(NC(=O)/C=C/c4cccc(Cl)c4)ccc3n2)CC1	nt	-35%	nt	26%	32µM*	?
O=S(=O)(c1ccc2c(c1)OCO2)N1CCN(c2nc(-c3cccs3)nc3ccccc23)CC1	nt	30%	nt	0%	-10%	nt
COc1ccc(NC(=O)CN(C)C(=O)c2cnc(Cl)c(Cl)c2)cc1	-5%	24%	nt	-15%	-2%	-4%
CCCSc1nc2c(c(=O)[nH]c(=O)n2C)n1Cc1ccc(C)cc1	-9%	25%	6%	14%	-13%	8%
CCCN(CCC)CCCNC(=O)c1cc2c(=O)[nH]c3ccccc3c2n1C	-7%	16%	nt	?	-10%	9%
CCC(C)Sc1cc(-c2nc3ccc(C)cn3c2NCc2ccccc2)ccc1OC (stereo not drawn)	0%	?	nt	3%	56µM*	nt
COC(=O)c1ccc(NC(=O)CN(Cc2ccccc2)S(=O)(=O)c2ccc(Cl)cc2)cc1	nt	-13%	nt	-15%	-10%	-5%
c1ccc2c(c1)[nH]c1nc(SCCN3CCOCC3)nnc12	27µM*	18%	1%	-1%	79µM*	6%
O=C1NC(=S)S/C1=C/c1ccc(N2CCOCC2)o1	57%	35µM*	32µM*	?	40µM*	20µM*
CCn1c(C(C)NC(=O)c2ccccc2C)n[nH]c1=S (stereo not drawn)	3%	45%	9%	-16%	?	-12%
O=C(CCCN1C(=O)/C(=C/c2cccs2)SC1=S)Nc1cccc(C(=O)O)c1	-16%	0%	-5%	-17%	-36%	-33%
CC1(C)CC(=O)C=C(c2cccc(Br)c2)C1	27µM*	29%	7%	?	?	19%
CN(CC(=O)Nc1ccc(Cl)cc1)Cc1cc(=O)n2ccsc2n1	30µM*	-3%	5%	-2%	-33%	-24%
COc1cccc(-c2nc(NCc3cccs3)c3ccccc3n2)c1	nt	nt	nt	50µM*	nt	nt
COc1ccc(-c2nc(CN3CCC(C(=O)NCCCOC(C)C)CC3)c(C)o2)cc1OC	nt	27%	nt	-5%	-19%	-8%
CC(=O)Nc1sc2c(c1C#N)CCC2	4%	33%	3%	9%	-5%	-11%
Cc1ccc(C2CC(c3ccc(F)cc3)Nc3nc(N)nn32)cc1 (stereo not drawn)	27µM*	3%	-1%	-19%	?	2%
Clc1cccc(CSc2nnc([C@@H]3CCCN3)o2)c1	-11%	63%	-7%	2%	-19%[57.1 µM]	79µM*
Cc1ccc(C2=N/C(=C\c3cccs3)C(=O)N2Nc2ccccc2)cc1	1%	?	-17%	19%	?	35µM*
Cc1cccc(-c2cc3nc4c(c(NCc5ccco5)n3n2)CCCC4)c1	-7%	-13%	-8%	2%	79µM*	-7%
CCOc1ccc(C(=S)N2CCCC2)c(OCC)c1	12µM*	-21%	-5%	?	-23%	-20%
Nc1nc(NCc2ccco2)nc(NC2CCCCC2)c1[N+](=O)[O-]	-9%	0%	-3%	-9%	-3%	2%
SMILES	PLK1 PBD block	HP1b chromo inh	L3MBTL1 block	VDR inh	JMJD2A Tudor	BAZ2B inh
O=C(NC1CC(=O)N(c2ccc(F)cc2)C1)c1cc2ccccc2o1 (stereo not drawn)	nt	44%	nt	25%	-9%	-2%
Cc1cc(C)c(CSc2ncc(-c3ccc([N+](=O)[O-])cc3)[nH]2)c(C)c1	-7%	?	-25%	-2%	?	10µM*
COc1ccnc(CSC(N)=Nc2ccc(F)cc2)c1	?	-11%	-3%	?	22µM*	50µM*
COc1ccccc1CNC(=O)C(Cc1c[nH]c2ccccc12)NC(=O)OCc1ccccc1 (stereo not drawn)	-2%	11%	-6%	3%	-20%[57.1 µM]	-9%
O=[N+]([O-])c1cc(Cl)cc(/C=N/NC(=S)Nc2ccc(S(=O)(=O)N3CCOCC3)cc2)c1O	17µM*	22µM*	3.5µM*	-13%	-35%[11.4 µM]	2.8µM*
COc1cccc(CN(Cc2cccnc2)S(=O)(=O)c2ccc(-n3cnnn3)c(C)c2)c1	-10%	12%	-5%	3%	89µM*	79µM*
Clc1ccc(Cn2nc(-c3ccccc3)nc2-c2ccccc2)cc1	24µM*	?	24%	-29%	-9%[57.1 µM]	36%
CCc1cccc(NS(=O)(=O)c2ccc3c(c2)NC(=O)CO3)c1	-15%	19%	nt	-6%	-8%	-4%[57.1 µM]
CCC(Sc1nnc(-c2ccc(C)c(Cl)c2)n1CC)C(=O)Nc1nccs1 (stereo not drawn)	-17%	41%	-1%	-11%	89µM*	3%
COc1ccc(-c2oc3ccccc3c2C(=O)OCc2ccccc2)cc1	24µM*	184%	91%	-20%	127%	61%
O=C(CN1CCOCC1)Nc1ccc(Cl)c(Cl)c1	-7%	?	3%	1%	28µM*	-35%
Cc1cc2n(n1)C(c1ccsc1)Nc1ccccc1-2 (stereo not drawn)	1%	200%	nt	5%	31%	80%
CCOc1ccc(C(=O)c2nc3c(n2O)CCCC3)cc1	-1%	17%	-6%	20%	-24%	-11%
CCOC(=O)c1cc(-c2ccc(OC)cc2)n(CCC(=O)Nc2nc3ccc(OCC)cc3s2)c1C	nt	39%	nt	12%	-14%	0%
COc1cccc(NC(=O)N(CCC(C)C)C2CCN(C(C)C)CC2)c1	nt	19%	nt	5%	-6%	1%
